Calls of active or inactive are those of the source. How the source made its calls: active means hit-call score of the fitted dose curve at least 0.9, where 1 is the maximum; inactive means score below 0.9.
Each compound was assayed on Interleukin-8 (IL8), CXCL8 (gene 3576) (assay: BSK_3C_IL8: BioMAP Diversity Plus: 3C Assay for Interleukin-8 (IL8) Biomarker Activity (AID 2283020)). Conditions: primary human endothelial cells (HUVEC); actives raise or lower the signal.
Description: BSK_3C is a cell-based, multiplexed-readout assay that uses umbilical vein endothelium, a human vascular primary cell, with measurements taken at 24 hours after chemical dosing in a 96-well plate.BSK_3C_IL8 is an assay component measured in the BSK_3C assay. It measures IL-8 antibody related to regulation of gene expression using ELISA technology.Data from the assay component BSK_3C_IL8 was analyzed into 1 assay endpoint. This assay endpoint, BSK_3C_IL8, was analyzed with bidirectional fitting relative to DMSO as the negative control and baseline of activity. Using a type of binding reporter, gain or loss-of-signal activity can be used to understand changes in the signaling as they relate to the gene CXCL8. Furthermore, this assay endpoint can be referred to as a primary readout, because this assay has produced multiple assay endpoints where this one serves a signaling function. To generalize the intended target to other relatable targets, this assay endpoint is annotated to the cytokine intended target family, where the subfamily is interleukins.
The levels of cell surface (or secreted, indicated by the prefix "s") biomarker endpoints were measured by ELISA. Overt cytotoxicity to cells in confluent adherent cultures (all systems other than the BT system) was assessed by measuring total protein levels using sulforhodamine B (SRB) staining in parallel cultures at the time of biomarker measurements, indicated as SRB endpoints. For proliferation assays for adherent cell types, individual cell types are cultured at sub-confluence and relative cell numbers quantified by SRB staining at time points optimized for each system (48 h: 3C and CASM3C systems; 72 h: BT and HDF3CGF systems; 96 h: SAg system). SRB was performed by staining cells with 0.1% SRB after fixation with 10% TCA and reading wells at 560 nm.Viability and proliferation of PBMC (T cells) was quantified by Alamar Blue reduction for the SAg and BT systems. For PBMC viability (referred to as PBMC Cytotoxicity within the assay endpoint names), cells were plated (75,000/well in a 96-well plate) and then chemical samples added for 1 h before addition of activators, SEB and TSST-1 (20 ng/mL final concentration each). Cells were incubated for 90 h. Then, Alamar Blue (20 uL/well) (Invitrogen, Cat DAL1100) was added for 6 h, and the plates were read with a fluorescence microplate reader at 546/580 nm (excitation/emission). For PBMC proliferation, cells were plated and activated as above but incubated for only 16 h prior to addition of Alamar Blue. Plates were read after 6 h.

Compound | AC50 | outcome
CCCCCCCCCCCO | 28.6 µM (active) | 
CCCCCCCCCCCCO | 36 µM (active) | 
CC(C)(O)c1ccc(CNC(=O)c2cccnc2Oc2ccc3nonc3c2)cc1 |  | inactive
CC1=CC(=O)/C(=C(/C)O)C(=O)O1 |  | inactive
CN(C)C(=O)C1(N2CCCCC2)CCN(CC[C@@]2(c3ccc(Cl)c(Cl)c3)CN(C(=O)c3ccccc3)CCO2)CC1 | 24.3 µM (active) | 
CC(C)(c1cc(Br)c(O)c(Br)c1)c1cc(Br)c(O)c(Br)c1 | 31.8 µM (active) | 
O=C(O)Cn1c(=O)n(Cc2ccc(Br)cc2F)c(=O)c2ccc(Cl)cc21 |  | inactive
Clc1ccccc1C(c1ccccc1)(c1ccccc1)n1ccnc1 | 27.2 µM (active) | 
CC[C@@H]1C[C@H](N(Cc2cc(C(F)(F)F)cc(C(F)(F)F)c2)C(C)=O)c2cc(C(F)(F)F)ccc2N1C(=O)OC(C)C |  | inactive
OCCO |  | inactive
Cc1cn([C@H]2C[C@H](N=[N+]=[N-])[C@@H](CO)O2)c(=O)[nH]c1=O |  | inactive
COCC(C)OCC(C)OCC(C)O (stereo not given) |  | inactive
CCCCCCCCCCCC[N+](C)(C)C | 12.7 µM (active) | 
CCCCCc1ccc(N)cc1 |  | inactive
NC(=O)c1nc(-c2cccc(-c3cc(F)ccc3OCC(F)(F)C(F)(F)F)c2)n[nH]1 | 34.4 µM (active) | 
CCCCOC(=O)CC(CC(=O)OCCCC)(OC(C)=O)C(=O)OCCCC |  | inactive
Cc1ccc(C(C)C)cc1 |  | inactive
O=C(O)c1ccccc1-n1cc(C(=O)O)c(=O)c2cc(Nc3c(F)cc(F)cc3Cl)c(Cl)cc21 |  | inactive
Cc1c2ccccc2c(C)c2c1ccc1ccccc12 | 35.9 µM (active) | 
CCCCOC(=O)c1ccc(O)cc1 |  | inactive

Compound | AC50 | outcome
CN1C(=O)N(c2ccccc2Br)Cc2cnc(Nc3ccc4c(c3)OCC(CO)O4)nc21 (stereo not given) | 12.2 µM (active) | 
Cc1ccc2oc(CN(Cc3ccccc3)C(=O)Nc3c(F)cc(F)cc3F)c(-c3ccc(Cl)cc3)c2c1 |  | inactive
OC12N=C(c3ccccc3)SC1Cc1cc(Cl)ccc12 (stereo not given) |  | inactive
CCCCCCCCOC(=O)c1cc(O)c(O)c(O)c1 | 30.8 µM (active) | 
NCc1cccc(C2CCN(C(=O)c3ccc(C#Cc4ccccc4F)o3)CC2)c1 | 23.1 µM (active) | 
Cc1oc2c(NC(=O)c3c(Cl)cccc3Cl)cccc2c1C(C)(C)O |  | inactive
Clc1cc(Cl)c2c(c1)N=C1CCCCCN1C2 |  | inactive
CCN(Cc1cccnc1)C(=O)c1cccc(Cl)c1[C@]1(C)C(=O)N(Cc2ccc(OC)cc2OC)c2ccc(Cl)cc21 | 5.8 µM (active) | 
CCCCCCCCCC(=O)O |  | inactive
CC1(C)NC(=O)N(c2ccc([N+](=O)[O-])c(C(F)(F)F)c2)C1=O |  | inactive
C[C@]12CC[C@@H]3c4ccc(O)cc4CC[C@H]3[C@@H]1CCC2=O |  | inactive
O=C(OCCCCCCOC(=O)c1ccccc1)c1ccccc1 |  | inactive
C[C@]12CC[C@@H]3c4ccc(O)cc4CC[C@H]3[C@@H]1CC[C@H]2O | 13 µM (active) | 
CCCOC(=O)c1cc(O)c(O)c(O)c1 |  | inactive
CN(C[C@@H](CC[N+]12CCC(C3CCCCC3)(CC1)CC2)c1ccc(Cl)c(Cl)c1)C(=O)c1cc(C(F)(F)F)cc(C(F)(F)F)c1 | 24.3 µM (active) | 
O=C1O[C@H]([C@@H](O)CO)C(O)=C1O |  | inactive
Cc1occc1C(=O)Nc1ccc(C(=O)N2CCC(F)(F)/C(=C\C(=O)N3CCC(N4CCCCC4)CC3)c3ccccc32)cc1 |  | inactive
Cc1cc(F)ccc1-c1cc(N2CC[C@@H](O)[C@H]2CO)ncc1N(C)C(=O)C(C)(C)c1cc(C(F)(F)F)cc(C(F)(F)F)c1 | 9.76 µM (active) | 
CCCCCCCC[Si](OCC)(OCC)OCC | 30 µM (active) | 
CC[C@H](NC(=O)c1cc(F)ccc1NS(=O)(=O)c1cccc2cccnc12)c1ccccc1 |  | inactive

From PubChem BioAssay (EPA / NIEHS)
